Values joined by “and” are separate entries in the source; they are usually repeats but may differ in a detail not shown here. Equal entries are not always repeated. Records with an inconclusive call do not appear. A call without a number means that no potency is given here. Where a structure was tested more than once in an assay, its records may differ in their call. Active and inactive are the calls of the source. Unless noted, the call rests on the fitted dose curve; in most records, active means well fitted curve in the direction sought with a large enough effect in the repeat runs; inconclusive means weak or mixed curves; inactive means no such curve, though single readings can be large; an effect the other way counts as inactive or inconclusive.
How the values were obtained:
[1] = qHTS assay to identify small molecule antagonists of the androgen receptor (AR) signaling pathway using the MDA cell line in the presence of 0.5 nM R1881 - cell viability counter screen (AID 1259242); further: nearly all actives have a fitted effect of over 45% in size; further: potency means the concentration at half of the fitted maximal effect
Method in brief: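 R1881 at 0.5 nM final stimulated MDA-kb2 cells during 16 hr compound treatment at 37C. Cytotoxicity read: CellTiter-Fluor fluorescence after 30 min.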

[2] = qHTS assay to identify small molecule HDAC inhibitors (AID 1259364); further: potency means the concentration at half of the fitted maximal effect;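 further: wild-type HCT-116 cells with endogenous class I/II HDAC activity; nearly all actives have a fitted effect of over 45% in size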
Method in brief: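 Relative class I and II HDAC activity is taken from the luminogenic signal in HCT-116 cells, with compound exposure 2 hr and reagent development 30 min at room temperature.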

[3] = qHTS assay to identify small molecule HDAC inhibitors - cell viability counter screen (AID 1259365); further: nearly all actives have a fitted effect of over 50% in size; further: potency means the concentration at half of the fitted maximal effect
Method in brief: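 Following a 2hr exposure of overnight-plated wild-type HCT-116 cells to DMSO-delivered compounds, CellTiter-Glo was added and luminescence recorded after 30min at room temperature.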

[4] = qHTS assay to identify small molecule agonists of the sonic hedgehog signaling (Shh) pathway - cell viability counter screen (AID 1259366); further: nearly all actives have a fitted effect of over 50% in size; further: potency means the concentration at half of the fitted maximal effect
Method in brief: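 After a 4hr attachment at 37C, NIH/3T3 cells bearing an integrated Gli1-driven luciferase reporter were dosed with compounds. Treatment lasted 24hr, with the final hour including CellTiter-Fluor for a fluorescence viability measurement.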

[5] = qHTS assay to identify small molecule antagonists of the sonic hedgehog signaling (Shh) pathway - cell viability counter screen (AID 1259367); further: nearly all actives have a fitted effect of over 55% in size; further: potency means the concentration at half of the fitted maximal effect
Method in brief: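 Cells: 3T3 Gli1-Luc, 2,000/well, 4 hr pre-incubation. Compounds in DMSO, then conditioned medium. Incubation 24 hr, 37C, 5% CO2. CellTiter-Fluor at 23 hr, 1 hr, fluorescence.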

[6] = qHTS assay to identify small molecule agonists of the sonic hedgehog signaling (Shh) pathway (AID 1259368; calls by dose curve;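 further: NIH/3T3-derived 3T3Gli1-Luc cells carrying a stable Gli1-driven firefly luciferase reporter; series mostly up to about 92 µM; nearly all actives have a fitted effect of over 15% in size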)
Method in brief: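 Mouse fibroblast (NIH/3T3) reporter cells with stably integrated Gli1-Luc were treated 24 hr with compound; firefly luciferase luminescence served as the read-out.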

[7] = molecular target: Estrogen receptor (Homo sapiens) (UniProt P03372); assay: qHTS assay to identify small molecule antagonists of the estrogen receptor alpha (ER-alpha) signaling pathway using the BG1 cell line in the presence of 0.1 nM 17-beta-estradiol (AID 1259244); further: nearly all actives have a fitted effect of over 50% in size; further: potency means the concentration at half of the fitted maximal effect
Method in brief: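 VM7Luc4E2; 4xERE-luciferase; 0.1 nM E2 final; 22 h co-incubation, 37C; ONE-Glo luminescence after 30 min at room temperature.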

[8] = qHTS assay to identify small molecule antagonists of the sonic hedgehog signaling (Shh) pathway (AID 1259369; calls by dose curve; further: nearly all actives have a fitted effect of over 45% in size; further: potency means the concentration at half of the fitted maximal effect)
Method in brief: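 Conditioned medium drives Shh signalling in 3T3Gli1-Luc cells; compounds in DMSO co-applied, 24hr at 37 C, then luciferase luminescence.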

[9] = qHTS assay to identify small molecule phospholipidosis (PLD) inducers (AID 1259344; active means well fitted curve in the direction sought with a large enough effect; an effect the other way counts as inactive or inconclusive)
Method in brief: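 Phospholipidosis is scored by imaging LipidTOX-stained pits in HepG2 cells exposed to compound for 24 h at 37 C; pit counts and integrated intensities per well and per cell serve as outputs.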

Chain of Estrogen receptor (Homo sapiens) (P03372 whole entry, looked up): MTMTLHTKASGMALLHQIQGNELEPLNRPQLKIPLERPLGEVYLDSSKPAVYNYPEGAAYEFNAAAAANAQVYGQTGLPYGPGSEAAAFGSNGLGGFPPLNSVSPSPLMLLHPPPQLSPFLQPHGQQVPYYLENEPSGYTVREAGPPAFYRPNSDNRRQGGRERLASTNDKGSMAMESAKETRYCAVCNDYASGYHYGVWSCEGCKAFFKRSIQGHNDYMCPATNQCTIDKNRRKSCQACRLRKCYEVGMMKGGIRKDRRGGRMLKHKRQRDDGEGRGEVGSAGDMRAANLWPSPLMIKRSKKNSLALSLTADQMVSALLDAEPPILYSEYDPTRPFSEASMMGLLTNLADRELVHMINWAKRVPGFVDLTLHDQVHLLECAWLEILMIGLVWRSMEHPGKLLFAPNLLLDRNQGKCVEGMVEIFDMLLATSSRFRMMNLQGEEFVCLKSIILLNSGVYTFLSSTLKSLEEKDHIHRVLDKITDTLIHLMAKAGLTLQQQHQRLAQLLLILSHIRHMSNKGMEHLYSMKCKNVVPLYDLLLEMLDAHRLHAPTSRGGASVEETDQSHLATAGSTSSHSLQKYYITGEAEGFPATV

| Structure (SMILES) | Potency [1] | Potency [2] | Potency [3] | Potency [4] | Potency [5] | Potency [6] | Potency [7] | Potency [8] | outcome [9] | PLD induction [9] |
| --- | --- | --- | --- | --- | --- | --- | --- | --- | --- | --- |
| COC1=CC(=O)O[C@@H](/C=C/c2ccc3c(c2)OCO3)C1 | inactive | 23.3 µM (active) | inactive | inactive | inactive | inactive |  |  |  |  |
| Cc1ccc2c(C)cccc2c1 | inactive |  | inactive | inactive | inactive | inactive | inactive | inactive |  |  |
| CCCCCCCCCCCCCCCl | inactive |  | inactive | inactive | inactive | inactive | inactive | inactive |  |  |
| Nc1ccc2c(c1)Cc1ccccc1-2 | inactive |  | inactive | inactive | inactive | inactive | inactive | inactive |  |  |
| CCCCNC(=O)OCC#CI | 60.8 µM (active) |  | inactive | 60.8 µM (active) and 30.6 µM (active) | 54.2 µM (active) and 61.1 µM (active) | inactive | 12.1 µM (active) and 48.6 µM (active) | 2.16 µM (active) and 7.7 µM (active) |  |  |
| COc1ccc(C(=O)c2c(C)n(CCN3CCOCC3)c3ccccc23)cc1 | inactive | inactive | inactive |  |  | inactive |  | inactive | inactive |  |
| Oc1cccc(Cl)c1 | inactive |  | inactive | inactive | inactive | inactive | inactive | inactive |  |  |
| COc1ccccc1N1CCNCC1 | inactive | inactive | inactive |  | inactive | inactive |  | inactive | inactive |  |
| O=C1CC[C@@]2(O)[C@H]3Cc4ccc(O)c5c4[C@@]2(CCN3CC2CC2)[C@H]1O5 | inactive | inactive | inactive |  | inactive | inactive |  | inactive | inactive |  |
| CN(C)C(=O)Nc1cccc(OC(=O)NC(C)(C)C)c1 | inactive |  |  | inactive | inactive | inactive | inactive | inactive |  |  |
| CCCC[N+](CCCC)(CCCC)CCCC | inactive | inactive |  | inactive |  | inactive | inactive | inactive |  |  |
| CCC[N+](CCC)(CCC)CCC | inactive | inactive | inactive |  | inactive | inactive | inactive | inactive |  |  |
| C[C@@H]1C[C@@H]([C@H](O)CC2CC(=O)NC(=O)C2)C(=O)[C@@H](C)C1 | inactive | inactive | inactive | 2.16 µM (active) | 136 nM (active) and 969 nM (active) | inactive |  | 12.1 nM (active) and 48.6 nM (active) and 150 nM (active) |  | 2.68% [at 7.66 µM] (inactive) |
| O=C([O-])c1ccccn1.O=C([O-])c1ccccn1.O=C([O-])c1ccccn1.[Cr+3] | inactive | inactive |  |  | inactive | inactive | inactive | inactive |  |  |
| CC(=O)OC(c1ccccc1)C(Cl)(Cl)Cl (centres undefined) | inactive | inactive |  | inactive | inactive | inactive | inactive | inactive |  |  |
| C[N+](C)(C)CCOC(=O)C(O)(c1ccccc1)c1ccccc1 | inactive |  |  | inactive | inactive | inactive |  | inactive | inactive |  |
| CCCN(CCC)c1c([N+](=O)[O-])cc(C(C)C)cc1[N+](=O)[O-] | inactive | inactive |  | inactive | inactive | inactive | inactive | inactive |  |  |
| CC[N+]1(C)CCCC(OC(=O)C(O)(c2ccccc2)c2ccccc2)C1 (centres undefined) | inactive |  | inactive | inactive | inactive | inactive |  | inactive | inactive |  |
| CCCBr | inactive |  | inactive |  | inactive | inactive | inactive | inactive |  |  |
| CCC(C)(C)c1ccc(O)c(C(C)(C)CC)c1 | 67.8 µM (active) | inactive |  | inactive | inactive | inactive | inactive | inactive |  |  |
| CC(C)(C)c1ccc(CCOc2ncnc3ccccc23)cc1 | inactive |  | inactive | inactive | inactive | inactive | inactive | inactive |  |  |
| CC(C)(C)CC(C)(C)c1ccc(O)cc1 | inactive |  | 61.1 µM (active) and inactive |  |  |  |  | 15.4 µM (active) | inactive |  |
| CC(C)CCON=O | inactive | inactive |  | inactive | inactive | inactive |  | inactive | inactive |  |
| CCCCCl | inactive | inactive |  | inactive | inactive | inactive |  | inactive | inactive |  |
| [Cl-].[Cl-].[Hg+2] | 6.86 µM (active) | 54.2 µM (active) and 34.4 µM (active) | 68.2 µM (active) | 682 nM (active) and 2.17 µM (active) | 964 nM (active) and 1.93 µM (active) | inactive |  | 34.2 nM (active) and 243 nM (active) | inactive |  |
| CCCCC(CC)COC(=O)c1c(Br)c(Br)c(Br)c(Br)c1C(=O)OCC(CC)CCCC (centres undefined) | inactive | inactive | inactive |  | inactive | inactive | inactive | inactive |  |  |
| O=C1NC(=O)C(=O)C(=O)N1 | inactive | inactive |  | inactive | inactive | inactive | inactive |  |  |  |

| Structure (SMILES) | Potency [1] | Potency [2] | Potency [3] | Potency [4] | Potency [5] | Potency [6] | Potency [7] | Potency [8] | outcome [9] | PLD induction [9] |
| --- | --- | --- | --- | --- | --- | --- | --- | --- | --- | --- |
| C=C(C)C(=O)OCCCCOC(=O)C(=C)C | inactive | inactive |  | inactive | inactive | inactive | inactive | inactive |  |  |
| CCOP(=O)(O)C(N)=O | inactive |  | inactive |  | inactive | inactive | inactive | inactive |  |  |
| C[C@]12CC[C@H]3[C@@H](CCC4=CC(=O)CC[C@@H]43)[C@@H]1CC[C@@H]2OC(=O)CCc1ccccc1 | inactive | inactive | inactive | inactive | inactive | inactive |  |  | inactive |  |
| C[C@H]1[C@@H]2Cc3ccc(O)cc3[C@@]1(C)CCN2C | inactive |  | inactive | inactive | inactive | inactive |  |  | inactive |  |
| COC(=O)C1(O)c2ccccc2-c2ccccc21 | inactive |  | inactive | inactive | inactive | inactive | inactive | inactive |  |  |
| C=CC(=O)NC(C)(C)CC(C)=O | inactive | inactive |  | inactive | inactive | inactive | inactive | inactive |  |  |
| CC(C)C1(C)N=C(c2ncccc2C(=O)O)NC1=O (centres undefined) | inactive |  | inactive |  | inactive | inactive | inactive | inactive |  |  |
| C=CC(=O)OCC | inactive | inactive |  | inactive | inactive | inactive | inactive | inactive |  |  |
| C[C@H]1O[C@H](OC2[C@@H](O)[C@@H](O)C(O)[C@H](O)[C@H]2O)[C@@H](N)C[C@@H]1N=C(N)C(=O)O (some centres undefined) | inactive | inactive |  |  | inactive | inactive | inactive | inactive |  |  |
| CC(C)CCCCCCCOC(=O)c1ccccc1C(=O)OCCCCCCCC(C)C | inactive | inactive | inactive | inactive | inactive | inactive |  | inactive |  |  |
| CCOC(=O)C1OC1(C)c1ccccc1 (centres undefined) | inactive |  | inactive | inactive | inactive | inactive |  | inactive |  |  |
| Nc1ccccc1C(=O)OCCc1ccccc1 | inactive | 9.73 µM (active) and 3.86 µM (active) | inactive | inactive | inactive |  |  | inactive |  |  |
| Nc1cc(Cl)cc(C(=O)O)c1Cl | inactive | inactive | inactive |  | inactive | inactive |  | inactive |  |  |
| CCCCCCCCn1sccc1=O |  | inactive |  | 4.34 µM (active) and 3.21 µM (active) | 4.34 µM (active) | inactive | 30.7 µM (active) | 1.37 µM (active) and 1.02 µM (active) |  |  |
| CCOP(=O)(SC(C)CC)N1CCSC1=O (centres undefined) | inactive | inactive |  | inactive | inactive | inactive |  | inactive |  |  |
| CCCCCCCCP(=O)(O)O | inactive | inactive | inactive |  | inactive | inactive |  | inactive |  |  |
| CC1(C)CC(=O)CC(C)(C)N1[O] | inactive | inactive |  | inactive | inactive | inactive |  | inactive |  |  |
| C=CCOC(=O)C(C)(C)OC(=O)c1cc(-n2c(=O)cc(C(F)(F)F)n(C)c2=O)ccc1Cl | inactive |  | inactive | inactive | inactive | inactive |  | inactive |  |  |
| C=CC(C)(CCC=C(C)C)OC(=O)c1ccccc1N (centres undefined) | inactive | inactive |  | inactive | inactive | inactive |  | inactive |  |  |
| Nc1cccc2ccccc12 | inactive |  | inactive | inactive | inactive | inactive |  |  |  |  |
| CCOC(C(=O)OCCN(C)C)(c1ccccc1)c1ccccc1 | inactive | inactive |  | inactive |  | inactive |  | inactive |  |  |
| O=C1c2ccccc2C(=O)N1SC(Cl)(Cl)Cl |  | inactive | inactive | 12 µM (active) and 9.69 µM (active) | 9.55 µM (active) and 17.2 µM (active) | inactive | 15.1 µM (active) and 21.7 µM (active) | 1.07 µM (active) and 1.93 µM (active) |  |  |
| CCC1CCC(=O)O1 (centres undefined) | inactive | inactive | inactive | inactive | inactive | inactive |  | inactive |  |  |
| CCCCOC(=O)CCC(=O)OCCCC | inactive | inactive | inactive | inactive | inactive | inactive |  | inactive |  |  |
| Cc1ccc(N)c(C)c1 | inactive | inactive | inactive | inactive | inactive | inactive |  | inactive |  |  |
| CCc1cnc(C2=NC(C)(C(C)C)C(=O)N2)c(C(=O)O)c1 (centres undefined) | inactive |  | inactive | inactive | inactive | inactive |  | inactive |  |  |

From PubChem BioAssay (Tox21)
